Results on 62 compounds are retold here after PubChem BioAssay AID504332 (National Center for Advancing Translational Sciences (NCATS), 2011).

Each structure is given as a SMILES string. Values joined by “and” are separate entries in the source; they are usually repeats but may differ in a detail not shown here. Identical values can stand only once. Hit rate of the full screen: of about 350,000 compounds, about 31,000 (8.9%) were called active. Roughly 15% stayed inconclusive and do not appear here. For the sample, actives were picked, then their nearest neighbours and some compounds at random. The source holds several records for some structures; these can differ, active in one and inactive in another. Values without a mark were called inactive. Calls come from the whole dose curve; as a rule, active = well fitted inhibition curve with a large enough effect; inconclusive = small, poorly fitted or top-dose-only effect; inactive = no such curve, though single readings can be large or run the other way.
% is set by controls: 0 for no effect and ±100 for the full control effect; potency is the fitted concentration of half-maximal effect.

Chain of Histone-lysine N-methyltransferase EHMT2 (Homo sapiens) (Q96KQ7 913-1193 limits assumed): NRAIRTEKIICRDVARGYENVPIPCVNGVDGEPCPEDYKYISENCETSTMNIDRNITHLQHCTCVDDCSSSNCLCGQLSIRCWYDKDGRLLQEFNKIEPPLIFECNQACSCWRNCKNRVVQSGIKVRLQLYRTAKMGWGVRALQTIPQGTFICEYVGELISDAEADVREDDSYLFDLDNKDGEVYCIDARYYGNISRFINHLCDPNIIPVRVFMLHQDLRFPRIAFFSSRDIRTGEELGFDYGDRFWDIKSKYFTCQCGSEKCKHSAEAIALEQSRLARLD

This assay deals with Histone-lysine N-methyltransferase EHMT2 (Homo sapiens) (UniProt Q96KQ7). Put plainly: qHTS Assay for Inhibitors of Histone Lysine Methyltransferase G9a. Note: nearly all actives have a fitted effect of over 75% in size. As to conditions: G9a H3K9 monomethylation, AlphaScreen, 2 h; series mostly up to 59 µM; activity, negative = inhibition: at the top concentration. A digest of the protocol:
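AlphaScreen read-out: biotin-H3K9 peptide (500 nM) methylation by 20 nM enzyme with 20 uM SAM, 2 h at room temperature after 15 min compound preincubation; anti-monomethyl H3K9 antibody plus donor/acceptor beads, 10 min dark.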
Background: Quantitative high-throughput screening tests each substance at several concentrations.
`COc1ccc(S(=O)(=O)NCC(c2ccc(N(C)C)cc2)N2CCCC2)cc1` (centres undefined): the activity, negative = inhibition was 0.776% [at 12.7 µM].

For the compound `Cc1ccc(S(=O)(=O)N2CCC(C(=O)NCC3CCCO3)CC2)cc1` (centres undefined), the “activity, negative = inhibition” value is 5.26%.

Turning to `COC(=O)c1sc(=S)n(-c2ccc(Cl)cc2)c1C`, the “activity, negative = inhibition” value was -36.4%. For the compound `CCN(CC)C(=O)c1sc2nc(-c3ccccc3)ccc2c1N`, the Potency is 17.8 µM (active).

In the case of `COC(=O)c1sc2ncccc2c1-n1c(C)ccc1C`, the “activity, negative = inhibition” value was -7.5%. Same read-out and setting: then `Cc1c(NC(=S)Nc2ccccc2)c(=O)n(-c2ccccc2)n1C`, with 0.236%; and `CC(=O)N1c2ccc(S(=O)(=O)N3CCCCCC3)cc2CC1C(=O)NCc1ccccc1C` (centres undefined), with 11.6%. On to `CCCCOc1ccc(CN2C(=O)C(=O)c3cc(Br)cc(C)c32)cc1OC`, for which the Potency was 6.31 µM (active). In the case of `CCOC(=O)CSC1=C(C#N)C(c2ccco2)C(C(=O)OCc2ccccc2)=C(C)N1` (centres undefined), the “activity, negative = inhibition” value was -12%. For `O=C(NCCCc1ccccc1)C1CCC(=O)N(CCc2ccc(Cl)cc2)C1` (centres undefined), the “activity, negative = inhibition” value is -2.97% [at 12.7 µM]. On to `CC1=C(C(=O)OCc2ccc(C)cc2)C(c2ccccc2Cl)CC(=O)N1` (centres undefined), for which the “activity, negative = inhibition” value is -30.3%. Regarding `CCN(CC)CCCC(C)Nc1ccnc2cc(Cl)ccc12` (centres undefined), the Potency was 25.1 µM (active); the activity, negative = inhibition was -36.5% [at 2.33 µM] and 28.9% [at 12.7 µM]. Turning to `COC(=O)COc1ccc2c(c1C)O/C(=C\c1ccco1)C2=O`, the Potency was 8.91 µM (active). Consider `CCCOc1ccc(N/C=C/C(=O)C(C)(C)C)cc1`, for which the “activity, negative = inhibition” value was 3.27% [at 102 µM]. Still for that read-out and setting: with `COc1ccc(-c2cn3c(n2)sc2cc(C(=O)Nc4ccc(F)cc4)ccc23)cc1` the figure was 2.76%; with `CCn1cc2nc(SCc3cccc(F)c3)n(CCc3ccccc3)c(=O)c2n1`, 2.62%.

With `O=C(/C=C/Nc1ccccc1OC(F)(F)F)C(F)(F)F`, the “activity, negative = inhibition” value was 3.53% [at 102 µM].

For the compound `Cc1ccc(C2C3=C(Nc4[nH]n(-c5ccccc5)c(=O)c42)c2ccccc2C3=O)cc1` (centres undefined), the Potency is 3.16 µM (active).

Regarding `Cc1cccc(NC(=O)c2nnn(CC(=O)Nc3ccc(C(C)C)cc3)c2N)c1C`, the “activity, negative = inhibition” value was 8.78%. Same read-out and setting: with `O=C(Cc1cccs1)Nc1cccc(-c2nc3ccccc3[nH]2)c1` the figure was -2.95%; with `COc1ccccc1CNC(=O)CCCn1c(=O)c2ccccc2n(CC(=O)Nc2ccc(C)cc2Cl)c1=O`, 3.86%. Same read-out and setting: then `CCc1sc(C(=O)N2CCN(CC(=O)Nc3cccc(F)c3)CC2)cc1C`, with 13.2%. As to `O=C1C(c2[nH]c3ccccc3c2O)=Nc2ccccc21`, the Potency was 5.01 µM (active).

In the case of `O=C(NC1CCN(Cc2ccccc2)CC1)c1ccc(Cn2c(=O)c3ccccc3n(Cc3cccc(F)c3)c2=O)cc1`, the “activity, negative = inhibition” value is 5.83%.

Consider `O=C(CN1CCN(Cc2ccccc2)CC1)Nc1ccc(F)c(F)c1`, for which the Potency is 7.08 µM (active). As for `CCN(CC)S(=O)(=O)c1ccc(NC(=O)c2cnc(C)cn2)cc1`, the activity, negative = inhibition was 0.345% [at 0.501 µM]. Take `CCOc1ccccc1C(=O)NCc1ccco1`: the Potency is 44.7 µM (active). Take `Cc1ccc(S(=O)(=O)NCCC(=O)NC2CCN(Cc3ccccc3)CC2)cc1`: the “activity, negative = inhibition” value is 14.9%. As for `NC(=O)CC[C@@H]1NC(=O)[C@H](CO)NC(=O)c2cc([N+](=O)[O-])cc(I)c2NCC[C@@H](C(N)=O)NC1=O`, the Potency is 10 µM (active). Consider `CC(C)(C)OC(=O)NCCCCCNC(=O)c1nc[nH]c1C(=O)NCc1ccccc1`, for which the “activity, negative = inhibition” value is 24.5% [at 2.33 µM]. Same read-out and setting: with `CCCCc1nn2c(=O)cc(COC(=O)c3ccc(NC(=O)c4ccccc4C)cc3)nc2s1` the figure was 5.46%; with `COc1ccccc1-c1nn(Cc2ccccc2)cc1C(=O)N1CCN(c2ncccn2)CC1`, 21.8% [at 12.7 µM]; with `O=C(NCc1cccc(Cl)c1)C1CCN(c2nnc(N3CCCC3=O)s2)CC1`, 36.7% [at 102 µM]. With `Cc1cccc(C)c1-n1c(C)cc(/C=C2\C(=O)NN(c3ccccc3)C2=O)c1C`, the Potency was 15.8 µM (active).

Turning to `O=C(/C=C/c1cccc([N+](=O)[O-])c1)OCC(=O)N1CCOCC1`, the “activity, negative = inhibition” value was 12.5% [at 12.7 µM]. Regarding `O=C(COC(=O)c1cc(S(=O)(=O)N2CCOCC2)ccc1Cl)NCCc1ccccc1`, the activity, negative = inhibition is -2.95% [at 12.7 µM]. Consider `COCCCn1c(SCC(=O)Nc2oc(C)c3c(C)n[nH]c(=O)c23)nc2sc3c(c2c1=O)CCC3`, for which the Potency was 6.31 µM (active). `O=C(C[n+]1ccccc1)N/N=C/c1ccc(O)cc1`: the activity, negative = inhibition is -14.7% [at 102 µM]. The same measure, in the same setting: then `CCCC(=O)C1CCN(Cc2ccccc2)CC1`, with -1.84% [at 102 µM]; and `Cc1ccccc1C(=O)NCCN=C1NS(=O)(=O)c2ccccc21`, with -41.3% [at 102 µM]. Take `CCOC(=O)C1(Cc2ccccc2C)CCCN(C(=O)CN2C(=O)CSC2=O)C1` (centres undefined): the “activity, negative = inhibition” value was 6.91% [at 102 µM]. Same read-out and setting: then `CCOc1ncccc1C(=O)OCC(=O)Nc1cccc(S(=O)(=O)N2CCCCCC2)c1`, with -1.01% [at 2.33 µM]; and `COC(=O)c1cc(NC(=O)c2cnc(SC)nc2-c2ccccc2)cc(C(=O)OC)c1`, with -6.31%.

Turning to `Cc1ccc(-n2c(SCC(=O)N3CCC(C(=O)O)CC3)nc3ccccc3c2=O)cc1C`, the activity, negative = inhibition was -50.2% [at 102 µM]. The same measure, in the same setting: then `COc1ccc(CNC(=O)C2CC(c3ccc(C(F)(F)F)cc3)=NO2)cc1` (centres undefined), with 32.3%; and `Cc1ccc(OCCNC(=O)CN2C(=O)NC3(CCCC3)C2=O)cc1`, with 19.1% [at 2.33 µM]. Consider `CCCOC(=O)c1ccc(N2C(=O)c3ccccc3C2=O)cc1`, for which the “activity, negative = inhibition” value is -5.76%. The same measure, in the same setting: then `COc1ccc(C(=O)OCC(=O)c2ccc(Cl)s2)c(OC)c1OC`, with 25.4%; and `N/C(=N\OC(=O)c1ccc2c(c1)OCO2)c1ccc(Br)cc1`, with -36.4% [at 102 µM]. For `CC1CCCCC1NC(=O)CCS(=O)(=O)c1ccc2c(c1)NC(=O)CO2` (centres undefined), the “activity, negative = inhibition” value is -7.89% [at 102 µM].

In the case of `O=c1[nH]c2cc(Br)ccc2n2cccc12`, the “activity, negative = inhibition” value was 4.26%. For the compound `CC(C)(C)NCC(O)COc1cccc2[nH]c(=O)[nH]c12` (centres undefined), the Potency was 1.12 µM (active) and the activity, negative = inhibition is 21.7% [at 12.7 µM].

`COc1ccc(Cl)cc1C(=O)NCC#N`: the “activity, negative = inhibition” value was -0.132% [at 12.7 µM]. Same read-out and setting: then `CC(C)CN(C(=O)CSc1nncn1C)C1CCS(=O)(=O)C1` (centres undefined), with 7.97% [at 2.33 µM]; and `CCCSc1ncc(Cl)c(C(=O)Nc2c(C(=O)Nc3ccccc3)oc3ccccc23)n1`, with -2.95%. Still for that read-out and setting: then `COc1ccccc1CN1CC2(CCN(S(=O)(=O)c3ccccc3)CC2)C1`, with 8.67% [at 12.7 µM]; and `Fc1ccc(C(Nc2ccc(Cl)c(C(F)(F)F)c2)c2nnc(-c3ccccc3)o2)cc1` (centres undefined), with 31.9%. With `COc1ccc(C(=O)O/N=C(\N)Cc2ccc(Cl)cc2Cl)cc1OC`, the “activity, negative = inhibition” value is 20.9%.

`CC(C)n1c(SCC(=O)Nc2ccccc2N2CCCCC2)nc2c1c(=O)n(C)c(=O)n2C`: the “activity, negative = inhibition” value was 5.12%. For `Cc1ccc(N=C2NC(=O)/C(=C/C=C/c3ccco3)S2)cc1C`, the Potency is 10 µM (active).

On to `COc1ccc2c(c1)[C@H]1[C@H](CO2)[C@H](c2ccccc2)[C@]2(C)C(=O)Nc3cc(F)c(F)cc3C(=O)N12`, for which the activity, negative = inhibition is 5.78% [at 2.33 µM]. On the same count and under the same terms, with `Cc1ccc(C(=O)Nc2cccc3ncccc23)cc1[N+](=O)[O-]` the figure was 35.3% [at 12.7 µM].
